Measurements reported in PubChem BioAssay (Tox21).
Activity calls are given as the source filed them. Unless noted, the call rests on the fitted dose curve; in most records, active means well fitted curve in the direction sought with a large enough effect in the repeat runs; inconclusive means weak or mixed curves; inactive means no such curve, though single readings can be large; an effect the other way counts as inactive or inconclusive.

Experiments:
[1] = qHTS assay to identify small molecule antagonists of the thyroid receptor (TR) signaling pathway (AID 743065); further: nearly all actives have a fitted effect of over 55% in size; further: potency means the concentration at half of the fitted maximal effect; on activity, negative = inhibition: series mostly up to about 70 µM
Summary of the method: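 GH3.TRE-Luc rat pituitary cells (two TREs driving luciferase) were dosed with compound, then stimulated with 1 nM T3 (final) for 23.5 h at 37 C. ONE-Glo luminescence was the read-out, with CellTiter-Fluor fluorescence as the cytotoxicity counter-screen.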

[2] = test system: thyroid hormone receptor (rat, GH3 cells); assay: qHTS assay to identify small molecule agonists of the thyroid receptor (TR) signaling pathway (AID 743066; calls by dose curve; further: potency means the concentration at half of the fitted maximal effect)
[3] = qHTS assay to identify small molecule antagonists of the estrogen receptor alpha (ER-alpha) signaling pathway - cell viability counter screen (AID 743074; calls by dose curve; further: nearly all actives have a fitted effect of over 45% in size)
[4] = qHTS assay to identify small molecule antagonists of the estrogen receptor alpha (ER-alpha) signaling pathway using the BG1 cell line - cell viability counter screen (AID 743081);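 further: compound given together with 17beta-estradiol as the ER stimulus; series mostly up to about 70 µM; nearly all actives have a fitted effect of over 45% in size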
Aromatase (Homo sapiens) = Aromatase (Homo sapiens) (UniProt P11511); assay: qHTS assay to identify aromatase inhibitors (AID 743083); further: series mostly up to about 70 µM; nearly all actives have a fitted effect of over 55% in size
[5] = target: Estrogen receptor (Homo sapiens) (UniProt P03372); assay: qHTS assay to identify small molecule agonists of the estrogen receptor alpha (ER-alpha) signaling pathway (AID 743075; calls by dose curve; further: potency means the concentration at half of the fitted maximal effect)
[6] = target: Estrogen receptor (Homo sapiens) (UniProt P03372); assay: qHTS assay to identify small molecule agonists of the estrogen receptor alpha (ER-alpha) signaling pathway using the BG1 cell line (AID 743079); further: nearly all actives have a fitted effect of over 20% in size; further: potency means the concentration at half of the fitted maximal effect
[7] = qHTS assay to identify small molecule antagonists of the estrogen receptor alpha (ER-alpha) signaling pathway using the BG1 cell line (AID 743080; calls by dose curve;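 further: BG1 cells stimulated with 17beta-estradiol alongside compound; series mostly up to about 70 µM; nearly all actives have a fitted effect of over 25% in size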)
Summary of the method: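 Luminescence from a 4×ERE-luciferase reporter in BG1-Luc-4E2 cells served as read-out. Cells, pre-cultured 5 days in stripped-serum phenol-red-free medium, were exposed to compound with 17beta-estradiol co-stimulation for 21.5 h at 37 C.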

[8] = qHTS assay to identify aromatase inhibitors - cell viability counter screen (AID 743084);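 further: cells stimulated with testosterone during compound exposure; nearly all actives have a fitted effect of over 55% in size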
[9] = target: Estrogen receptor (Homo sapiens) (UniProt P03372); assay: qHTS assay to identify small molecule antagonists of the estrogen receptor alpha (ER-alpha) signaling pathway (AID 743069; active means well fitted curve in the direction sought with a large enough effect in the signal ratio in the repeat runs, not every such curve was filed as active; inconclusive means weak or mixed curves, or effect the other way; inactive means no such curve, though single readings can be large or run the other way; the % refers to the signal ratio)
Summary of the method: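 In this cell-based reporter format, GripTite HEK293 cells harbouring ER-alpha-UAS-bla were grown overnight with 2% charcoal-stripped FBS, dosed with DMSO-dissolved compounds, then challenged with 17beta-estradiol. After 18 hr at 37C, beta-lactamase activity was detected by FRET fluorescence.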
On the % scale 0 is the no-effect control and ±100 the full control effect.

Chain of Aromatase (Homo sapiens) (P11511 whole entry, looked up): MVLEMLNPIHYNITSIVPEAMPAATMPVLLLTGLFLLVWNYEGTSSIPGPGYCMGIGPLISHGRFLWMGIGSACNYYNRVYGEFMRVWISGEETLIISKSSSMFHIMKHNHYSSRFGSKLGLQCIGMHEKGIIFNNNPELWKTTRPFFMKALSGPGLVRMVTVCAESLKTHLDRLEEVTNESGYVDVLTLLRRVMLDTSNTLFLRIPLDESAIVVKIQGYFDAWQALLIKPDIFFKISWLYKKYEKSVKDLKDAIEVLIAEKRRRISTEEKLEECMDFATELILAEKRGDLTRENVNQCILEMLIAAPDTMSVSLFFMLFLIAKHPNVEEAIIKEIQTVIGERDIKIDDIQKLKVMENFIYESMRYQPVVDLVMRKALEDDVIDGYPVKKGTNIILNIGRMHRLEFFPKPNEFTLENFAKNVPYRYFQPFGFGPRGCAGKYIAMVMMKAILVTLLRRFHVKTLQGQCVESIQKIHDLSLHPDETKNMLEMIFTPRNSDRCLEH
Chain of Estrogen receptor (Homo sapiens) (P03372 whole entry, looked up): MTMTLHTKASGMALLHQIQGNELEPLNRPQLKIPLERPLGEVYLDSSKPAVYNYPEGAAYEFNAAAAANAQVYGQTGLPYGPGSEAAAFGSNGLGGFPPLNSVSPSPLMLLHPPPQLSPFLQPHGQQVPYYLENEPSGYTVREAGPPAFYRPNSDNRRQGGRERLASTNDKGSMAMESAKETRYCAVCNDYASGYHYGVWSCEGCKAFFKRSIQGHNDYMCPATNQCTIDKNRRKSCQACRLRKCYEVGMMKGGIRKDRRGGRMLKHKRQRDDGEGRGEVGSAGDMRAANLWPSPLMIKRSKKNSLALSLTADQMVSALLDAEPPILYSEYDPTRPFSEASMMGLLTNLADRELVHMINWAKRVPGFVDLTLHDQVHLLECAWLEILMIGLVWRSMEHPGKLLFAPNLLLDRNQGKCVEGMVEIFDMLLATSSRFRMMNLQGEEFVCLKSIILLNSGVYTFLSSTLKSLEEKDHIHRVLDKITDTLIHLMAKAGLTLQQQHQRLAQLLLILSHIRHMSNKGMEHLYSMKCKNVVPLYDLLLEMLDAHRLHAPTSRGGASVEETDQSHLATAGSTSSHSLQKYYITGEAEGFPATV

Cc1ccccc1C(=O)O
inactive: Potency [1] | Potency [2] | outcome [3] | outcome [4] | Potency (Aromatase (Homo sapiens))

CCn1cc(C(=O)O)c(=O)c2cc(F)c(N3CCN(C)CC3)cc21
inactive: Potency [1] | Potency [2] | outcome [3] | Potency [5] | Potency [6] | Potency [7] | outcome [4] | Potency (Aromatase (Homo sapiens)) | Potency [8]

C=CC(=O)N1CCOCC1
inactive: Potency [1] | Potency [2] | outcome [3] | outcome [4] | Potency (Aromatase (Homo sapiens)) | Potency [8]

C=C(C)C(=O)OCCCCCCCCCCCCCCCCCC
inactive: Potency [1] | Potency [2] | Potency [9] | Potency [5] | Potency [7] | outcome [4] | Potency (Aromatase (Homo sapiens)) | Potency [8]

CCO[Si](CCCN=C=O)(OCC)OCC
inactive: Potency [1] | Potency [2] | Potency [9] | Potency [5] | Potency [6] | outcome [4] | Potency (Aromatase (Homo sapiens)) | Potency [8]

C=C(C)C(=O)NCCC[N+](C)(C)C
inactive: Potency [1] | Potency [2] | Potency [9] | Potency [5] | Potency [6] | Potency [7] | outcome [4] | Potency (Aromatase (Homo sapiens)) | Potency [8]

COc1cc(O)cc(O)c1
inactive: Potency [1] | Potency [2] | outcome [3] | Potency [7] | outcome [4] | Potency (Aromatase (Homo sapiens)) | Potency [8]

CCCCCN(CCCCC)C(=O)C(CCC(=O)O)NC(=O)c1ccc(Cl)c(Cl)c1 (stereo unspecified)
inactive: Potency [1] | Potency [2] | outcome [3] | Potency [5] | Potency [7] | outcome [4] | Potency (Aromatase (Homo sapiens)) | Potency [8]

NC(=O)CCCCC1CCSS1 (stereo unspecified)
inactive: Potency [1] | Potency [2] | outcome [3] | outcome [4] | Potency (Aromatase (Homo sapiens))
active: Potency [5] 0.239 µM [inconclusive] | Potency [6] 0.0266 µM

N#CCN(CC#N)CCN(CC#N)CC#N
inactive: Potency [1] | Potency [2] | outcome [3] | outcome [4]

CC(C)(O)C(=O)c1ccc(OCCO)cc1
inactive: Potency [1] | Potency [2] | Potency [9] | Potency [5] | Potency [6] | outcome [4] | Potency (Aromatase (Homo sapiens)) | Potency [8]

CCN1CCN(c2cc3c(cc2F)c(=O)c(C(=O)O)cn3C2CC2)CC1
inactive: Potency [1] | Potency [2] | outcome [3] | outcome [4] | Potency (Aromatase (Homo sapiens))

CCCC(=O)O[C@]1(C(=O)CCl)[C@@H](C)C[C@H]2[C@@H]3CCC4=CC(=O)C=C[C@]4(C)[C@@]3(F)C(=O)C[C@@]21C
inactive: Potency [2] | outcome [3] | Potency [5] | Potency [6] | Potency (Aromatase (Homo sapiens)) | Potency [8]
active: Potency [1] 11.9 µM

CCC(C)OC(=O)N1CCCCC1CCO (stereo unspecified)
inactive: Potency [1] | Potency [2] | outcome [3] | outcome [4] | Potency (Aromatase (Homo sapiens)) | Potency [8]

O=C(O)c1ccccc1-c1ccc(C(F)(F)F)cc1
inactive: Potency [1] | Potency [2] | outcome [3] | Potency [5] | Potency [6] | Potency [7] | outcome [4] | Potency (Aromatase (Homo sapiens)) | Potency [8]

CC1=CC(C)C(C=O)C(C)C1 (stereo unspecified)
inactive: Potency [1] | Potency [2] | Potency [9] | Potency [5] | Potency [6] | Potency [7] | outcome [4] | Potency (Aromatase (Homo sapiens)) | Potency [8]

C=CCOc1nc(OCC=C)nc(OCC=C)n1
inactive: Potency [1] | Potency [2] | outcome [3] | outcome [4] | Potency (Aromatase (Homo sapiens)) | Potency [8]

CCCC=O
inactive: Potency [1] | Potency [2] | outcome [3] | outcome [4] | Potency (Aromatase (Homo sapiens)) | Potency [8]

CCc1cc(S(=O)(=O)O)c2cc(C(C)C)cccc1-2
inactive: Potency [1] | Potency [2] | Potency [9] | Potency [5] | Potency [6] | outcome [4] | Potency (Aromatase (Homo sapiens)) | Potency [8]

Cc1c(C)n(CCN(C)C)c2ccc(C(=O)OCCN(C)C)cc12
active: Potency [1] 21.1 µM
inactive: Potency [2] | Potency [9] | outcome [3] | Potency [5] | Potency (Aromatase (Homo sapiens)) | Potency [8]

C/C=C1\C(=O)C[C@H]2[C@@H]3CCC4=CC(=O)CC[C@]4(C)[C@H]3CC[C@]12C
inactive: Potency [2] | outcome [3] | Potency [5] | Potency [7] | outcome [4] | Potency (Aromatase (Homo sapiens)) | Potency [8]
active: Potency [1] 30 µM

OCc1ccccn1
inactive: Potency [1] | Potency [2] | outcome [3] | Potency [5] | Potency [6] | Potency [7] | outcome [4] | Potency (Aromatase (Homo sapiens)) | Potency [8]

C#CC(O)CCCCC (stereo unspecified)
inactive: Potency [1] | Potency [2] | outcome [3] | outcome [4] | Potency (Aromatase (Homo sapiens)) | Potency [8]

C=CCSCC1Nc2cc(Cl)c(S(N)(=O)=O)cc2S(=O)(=O)N1 (stereo unspecified)
inactive: Potency [1] | Potency [2] | outcome [3] | outcome [4] | Potency (Aromatase (Homo sapiens)) | Potency [8]

CC1=CC(=O)CCC1
inactive: Potency [1] | Potency [2] | outcome [3] | outcome [4] | Potency (Aromatase (Homo sapiens)) | Potency [8]

O=C(O)/C=C/c1ccc(/C=C/C(=O)O)cc1
inactive: Potency [1] | Potency [2] | outcome [3] | outcome [4] | Potency (Aromatase (Homo sapiens)) | Potency [8]

N#CCc1ccccc1[N+](=O)[O-]
inactive: Potency [1] | Potency [2] | outcome [3] | outcome [4] | Potency (Aromatase (Homo sapiens)) | Potency [8]

CCCc1ccccc1O
inactive: Potency [1] | Potency [2] | outcome [3] | outcome [4] | Potency (Aromatase (Homo sapiens)) | Potency [8]

OCC(O)[C@@H](O)[C@H](O)[C@H](O)CO[C@H]1O[C@H](CO)[C@@H](O)[C@H](O)[C@H]1O (stereo partly specified)
inactive: Potency [1] | Potency [2] | outcome [3] | outcome [4] | Potency (Aromatase (Homo sapiens)) | Potency [8]

CCCCCCCCCCC1CO1 (stereo unspecified)
inactive: Potency [1] | Potency [2] | outcome [3] | outcome [4] | Potency (Aromatase (Homo sapiens)) | Potency [8]

COc1cc(C(=O)N2CCOCC2)cc(OC)c1OC
inactive: Potency [1] | Potency [2] | outcome [3] | outcome [4] | Potency (Aromatase (Homo sapiens)) | Potency [8]

CO
inactive: Potency [1] | Potency [2] | outcome [3] | outcome [4] | Potency (Aromatase (Homo sapiens)) | Potency [8]

CC(CCO)CCCC(C)(C)O (stereo unspecified)
active: Potency [2] 27.3 µM
inactive: Potency [1] | outcome [3] | outcome [4] | Potency (Aromatase (Homo sapiens)) | Potency [8]

CC(C)CCCC(C)CCCC(C)CCCCC(C)CCCC(C)CCCC(C)C (stereo unspecified)
inactive: Potency [1] | Potency [2] | outcome [3] | outcome [4] | Potency (Aromatase (Homo sapiens)) | Potency [8]

OCCCCCCO
inactive: Potency [1] | Potency [2] | outcome [3] | outcome [4] | Potency (Aromatase (Homo sapiens)) | Potency [8]

N[C@@H](CS)C(=O)O
inactive: Potency [1] | Potency [2] | outcome [3] | outcome [4] | Potency (Aromatase (Homo sapiens)) | Potency [8]

C=CC(=O)OCCCCCC
inactive: Potency [1] | Potency [2] | outcome [3] | outcome [4] | Potency (Aromatase (Homo sapiens)) | Potency [8]

Cc1onc(-c2ccccc2)c1-c1ccc(S(N)(=O)=O)cc1
inactive: Potency [1] | Potency [2] | outcome [3] | outcome [4] | Potency (Aromatase (Homo sapiens)) | Potency [8]

COc1cccc(OC)c1
inactive: Potency [1] | Potency [2] | outcome [3] | outcome [4] | Potency (Aromatase (Homo sapiens)) | Potency [8]

FC(F)(F)C(F)(F)C(F)(F)C(F)(F)C(F)(F)C(F)(F)C(F)(F)C(F)(F)C(F)(F)C(F)(F)F
inactive: activity, negative = inhibition [1] 5.14% [at 8.44 µM] | activation [2] 0.424% [at 8.08 µM] | activity, negative = cytotoxicity [3] -10% [at 6.72 µM] | activity change, negative = cytotoxicity [4] 7.45% [at 8.47 µM] | activity, negative = inhibition (Aromatase (Homo sapiens)) 1.74% [at 8.47 µM] | activity change, negative = cytotoxicity [8] 5.22% [at 8.47 µM]

NS(=O)(=O)c1cc2c(cc1C(F)(F)F)NC(Cc1ccccc1)NS2(=O)=O (stereo unspecified)
inactive: Potency [1] | Potency [2] | outcome [3] | outcome [4] | Potency (Aromatase (Homo sapiens)) | Potency [8]

OC[C@H]1O[C@@H]2O[C@H]3[C@H](O)[C@@H](O)[C@@H](O[C@H]4[C@H](O)[C@@H](O)[C@@H](O[C@H]5[C@H](O)[C@@H](O)[C@@H](O[C@H]6[C@H](O)[C@@H](O)[C@@H](O[C@H]7[C@H](O)[C@@H](O)[C@@H](O[C@H]8[C@H](O)[C@@H](O)[C@@H](O[C@H]9[C@H](O)[C@@H](O)[C@@H](O[C@H]1[C@H](O)[C@H]2O)O[C@@H]9CO)O[C@@H]8CO)O[C@@H]7CO)O[C@@H]6CO)O[C@@H]5CO)O[C@@H]4CO)O[C@@H]3CO
inactive: Potency [1] | Potency [2] | outcome [3] | outcome [4] | Potency (Aromatase (Homo sapiens)) | Potency [8]

CCCC(C)CO (stereo unspecified)
inactive: Potency [1] | Potency [2] | outcome [3] | outcome [4] | Potency (Aromatase (Homo sapiens)) | Potency [8]

Cc1cc(C)c(NC(=O)CN(CC(=O)O)CC(=O)O)c(C)c1Br
inactive: Potency [1] | Potency [2] | outcome [3] | outcome [4] | Potency (Aromatase (Homo sapiens)) | Potency [8]
